In the library only some 5.4% were active in any assay of this set; here they are far more common.
APOBEC3A inh = human APOBEC3A DNA deaminase inhibition; P31941; recombinant A3A, FAM/TAMRA ssDNA deamination fluorescence; inhibition, % at 20 µM; 330,000 tested, 0.41% active; AID 493011;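 active means at least 40% inhibition at 20 µM here, with at most 30% in a related deaminase screen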;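 further: plate controls were A3A with DMSO for no effect and wells lacking A3A enzyme for full effect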
Target sequence (P31941 whole entry, looked up): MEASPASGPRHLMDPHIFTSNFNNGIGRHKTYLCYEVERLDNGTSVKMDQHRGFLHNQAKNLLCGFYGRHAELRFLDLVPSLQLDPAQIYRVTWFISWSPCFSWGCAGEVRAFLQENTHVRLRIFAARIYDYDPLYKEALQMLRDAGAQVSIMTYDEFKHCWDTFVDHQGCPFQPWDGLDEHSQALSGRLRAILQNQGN
aDG glyco up = alpha-DG glycosylation activation; Pro5-aDG cells, alpha-DG glycosylation AlphaScreen (IIH6); 0% Pro5, 100% B10-LARGE cell signal; activation, % at 10 µM; 360,000 tested, 0.22% active;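 active means activation of at least 8% versus controls, or a plate z-score of at least 8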;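 further: Pro5 are CHO cells carrying HIG-tagged alpha-DG that lacks glycosylation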
APOBEC3G inh = inhibitors of human APOBEC3G DNA deaminase. recombinant A3G, ssDNA deamination FAM/TAMRA fluorescence. inhibition, % at 20 µM. 330,000 tested, 0.28% active. AID 493012;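 active means inhibition of at least 40% at 20 µM, with no more than 30% in the related APOBEC3A deaminase screen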;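 further: plate controls were DMSO wells with A3G for no effect and wells lacking A3G enzyme for full effect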
Target sequence (Q9HC16 whole entry, looked up): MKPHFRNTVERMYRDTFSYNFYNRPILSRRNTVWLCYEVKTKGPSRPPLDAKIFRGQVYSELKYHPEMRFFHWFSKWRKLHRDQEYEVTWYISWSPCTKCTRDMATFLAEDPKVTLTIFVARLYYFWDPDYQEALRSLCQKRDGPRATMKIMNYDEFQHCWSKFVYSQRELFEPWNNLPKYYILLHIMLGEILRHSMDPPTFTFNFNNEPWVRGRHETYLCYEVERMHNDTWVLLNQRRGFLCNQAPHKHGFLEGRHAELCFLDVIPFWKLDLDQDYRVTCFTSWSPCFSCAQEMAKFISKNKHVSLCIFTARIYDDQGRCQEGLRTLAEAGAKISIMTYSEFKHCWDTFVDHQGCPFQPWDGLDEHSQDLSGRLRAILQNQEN
ALR H2O2 inh = inhibitors of human sulfhydryl oxidase ALR; P55789; purified ALR, DTT oxidation, H2O2 HRP-luminol luminescence; inhibition, % (no concentration beside the values); 290,000 tested, 3.8% active; AID 485317;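 active means mean replicate inhibition above about 79%, with every replicate also reaching it, limit read from the data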
rCAG binder = binds r(CAG) RNA repeats; AID 651821; inhibition, % at 3 µM; r(CAG) RNA repeat, TO-PRO-1 dye displacement fluorescence; 370,000 tested, 1.3% active;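 active means inhibition above the plate cutoff, the mean of all test compounds on that plate plus 3 SD, cut at about 35% in these data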;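 further: 0% = DMSO alone and 100% = 100 µM mitoxantrone as full dye displacement; higher means more dye released from RNA so lower well fluorescence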
PHOSPHO1 block = blocks human PHOSPHO1 phosphatase activity | recombinant PHOSPHO1, absorbance phosphatase assay | inhibition, % at 13.3 µM | 290,000 tested, 1.1% active | AID 1565; in the data active means inhibition above about 60%
rCAG binder conf = r(CAG) RNA repeat binding, confirmation. shares compounds with rCAG binder. TO-PRO-1 dye displacement fluorescence. inhibition, % at 3 µM. 4,300 tested, 70% active. AID 652065;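 active means inhibition above a per-plate cutoff, the mean inhibition of sample wells plus 3 SD, cut at about 35% in these data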;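 further: loss of TO-PRO-1 fluorescence as compound displaces dye from 1x1 AA loop RNA; 0% = DMSO only wells and 100% = 100 µM mitoxantrone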
DNA CAG counter = counter-screen for rCAG RNA binders: DNA CAG dye complex inhibitors; shares compounds with rCAG binder; d(CAG) DNA oligo TO-PRO-1 dye displacement, fluorescence; inhibition, % at 3 µM; 4,300 tested, 94% active;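 active means inhibition above its plate's cutoff, the mean test-well inhibition plus 3 SD, cut at about 4.8% in these data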;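 further: 0% = DNA dye mix with DMSO and 100% = 100 µM mitoxantrone; hits displace the dye from DNA and so lower well fluorescence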
DNA CAG DR = DNA CAG dye complex inhibition, dose response counter-screen; 250 tested, 20% active; IC50, µM; DNA CAG/GTC duplex TO-PRO-1 dye displacement fluorescence; shares compounds with rCAG binder; in the data active means IC50 below about 10 µM
* = called active by the depositor.

Results for COc1ccccc1NC(=O)c1ccc(NS(=O)(=O)c2ccc(F)c(Cl)c2)cc1 ?
APOBEC3A inh: 3; aDG glyco up: 0; APOBEC3G inh: -6; ALR H2O2 inh: -2; rCAG binder: 44*; PHOSPHO1 block: -18; rCAG binder conf: 54*; DNA CAG counter: 14*

What do the screens show for `C[C@@H]1ON(C)[C@H]2C[C@H]3c4[nH]c5c(-c6ccccc6F)cccc5c4CCN3C[C@@H]12`?
rCAG binder: 3

Results for O=C(O)CCC(=O)OCCN(Cc1ccc(Oc2ccc([N+](=O)[O-])cc2)cc1)C(=O)C(Cl)Cl ?
aDG glyco up: 0; rCAG binder: 26

How did O=C(C1CCCN(Cc2cccnc2)C1)N1CCCCC1 (configuration not stated) do in these assays?
APOBEC3A inh: -3; aDG glyco up: 0; APOBEC3G inh: -7; ALR H2O2 inh: -11; rCAG binder: 0; PHOSPHO1 block: 2

Results for CC(=O)Oc1cc2c3c(c1)/C(=C1/SC(=S)NC1=O)C(=O)N3C(C)(C)C=C2C ?
APOBEC3A inh: -2; aDG glyco up: 0; APOBEC3G inh: -6; ALR H2O2 inh: 21; rCAG binder: 59*; PHOSPHO1 block: -44; rCAG binder conf: 92*; DNA CAG counter: 73*

How did CN(C(=O)c1cccc(NC(=O)Cc2ccc(NC(=O)C3CCN(C(=O)C4CCC4)CC3)cc2)c1)C1CC1 do in these assays?
aDG glyco up: 0; rCAG binder: 3

Results for COCc1cc(N2CCN(C(=O)OC(C)(C)C)C[C@H]2C)ccc1N1C[C@@H](C)O[C@@H](C)C1 ?
rCAG binder: 2

What do the screens show for `CC1(C(=O)NS(=O)(=O)Cc2ccccc2C(F)(F)F)CCN1C(=O)C/C=C/c1ccccc1` (configuration not stated)?
aDG glyco up: 0; rCAG binder: 46*; rCAG binder conf: 51*; DNA CAG counter: 10*; DNA CAG DR: >30

Results for NS(=O)(=O)c1cccc(Nc2nc3ccccc3nc2NS(=O)(=O)c2ccc(Cl)cc2)c1 ?
APOBEC3A inh: -2; aDG glyco up: 0; APOBEC3G inh: -3; rCAG binder: 90*; rCAG binder conf: 89*; DNA CAG counter: 68*

How did CN1CCN(C(=O)CNC(=O)c2cccs2)CC1 do in these assays?
APOBEC3A inh: -3; aDG glyco up: 0; APOBEC3G inh: -6; ALR H2O2 inh: -29; rCAG binder: 2

What do the screens show for `C[C@H](O)[C@@H]1C(=O)N2CCc3c([nH]c4c(-c5ccccc5)cccc34)[C@@H]2C[C@@H]1N(C)C(=O)c1ccco1`?
rCAG binder: 7

How did O=C(Nc1nnc(-c2cccs2)o1)c1cccc(F)c1 do in these assays?
APOBEC3A inh: -3; aDG glyco up: 0; APOBEC3G inh: -3; rCAG binder: 3

What do the screens show for `C=CCN1C(=O)[C@H](CC(=O)NCc2ccc(OC)c(OC)c2)[C@@]2(C(=O)OCC)CCCC=C12`?
rCAG binder: 0

What do the screens show for `O=C(O)c1[nH]c2ccc(Cl)cc2c1CCN1C(=O)c2ccccc2C1=O`?
APOBEC3A inh: -2; aDG glyco up: 0; APOBEC3G inh: -5; ALR H2O2 inh: 0; rCAG binder: 50*; PHOSPHO1 block: -1; rCAG binder conf: 26; DNA CAG counter: 6.3*

How did COc1ccc2ccccc2c1C=Nn1c(-c2cc(-c3ccccc3)n[nH]2)n[nH]c1=S do in these assays?
rCAG binder: 70*; rCAG binder conf: 58*; DNA CAG counter: 27*

What do the screens show for `COC(=O)c1c(NS(=O)(=O)Cc2ccccc2)sc2c1CCCC2`?
APOBEC3A inh: -3; aDG glyco up: 0; APOBEC3G inh: 4; ALR H2O2 inh: 91*; rCAG binder: 48*; PHOSPHO1 block: 71*; rCAG binder conf: 47*; DNA CAG counter: 16*

Results for NS(=O)(=O)c1ccc(-c2ccc(/C=C3\C(=O)Nc4cc(Cl)ccc43)o2)cc1 ?
aDG glyco up: 0; rCAG binder: 46*; PHOSPHO1 block: 8; rCAG binder conf: 26; DNA CAG counter: 21*

How did Nc1ccn([C@@H]2O[C@H](C(=O)N[C@H](Cc3ccccc3)C(=O)N3CCC(F)(F)CC3)[C@@H](O)[C@H]2O)c(=O)n1 do in these assays?
rCAG binder: 1

Results for CCCCOCC1CN(CCCC)S(=O)(=O)c2c(Oc3ccc(C)cc3)cccc2O1 (configuration not stated) ?
rCAG binder: 2

What do the screens show for `COc1cc(CNc2cccc3[nH]c(C(F)(F)F)nc23)cc(OC)c1`?
APOBEC3A inh: -6; aDG glyco up: 0; APOBEC3G inh: -10; ALR H2O2 inh: -1; rCAG binder: 44*; PHOSPHO1 block: 28; rCAG binder conf: 35*; DNA CAG counter: 18*

Results for O=C(CCCC1=NS(=O)(=O)c2ccccc2N1)N1CCN(c2ccccc2Cl)CC1 ?
rCAG binder: 2

How did CC(C)C(=O)N1CC[C@H]2[C@H](CCCN2Cc2ccccc2)C1 do in these assays?
rCAG binder: 1

What do the screens show for `S=c1[nH]nc(-c2cc(-c3ccccc3)n[nH]2)n1/N=C/c1c(Cl)cccc1Cl`?
APOBEC3A inh: -6; aDG glyco up: 0; APOBEC3G inh: 29; ALR H2O2 inh: 1; rCAG binder: 43*; PHOSPHO1 block: -6; rCAG binder conf: 68*; DNA CAG counter: 29*

What do the screens show for `O=C(O)CSc1cc(C(=O)c2ccccc2O)cn2c(=O)c3c4c(sc3nc12)CCCC4`?
aDG glyco up: 0; rCAG binder: 47*; PHOSPHO1 block: -178; rCAG binder conf: 85*; DNA CAG counter: 61*

Screening data (PubChem)
